Hit rate of the full screen: of about 340,000 compounds, about 2,100 (0.62%) were called active.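 How the source made its calls: active means first-screen hits whose inhibition reached a set limit at any dose in the follow-up dose series; inconclusive means inhibition above the set first-screen limit but never retested; inactive means the rest.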 Only a sample is shown. Entries with a potency or affinity are not part of this list.
Target: Rac GTPase-activating protein 1 (Homo sapiens) (UniProt Q9H0H5)
Assay: MgcRacGAP GTPase-activating activity inhibitors, confirmation, biochemical, ADP Hunter fluorescence, primary and confirmatory (AID 624330);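 further: fluorescence reports GDP produced by GAP-driven GTP hydrolysis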
Conditions: MgcRacGAP-stimulated Rac1 GTP hydrolysis, at 30 µM, stronger effect = higher value, GST-tagged Rac1 F28L mutant substrate

Chain of Rac GTPase-activating protein 1 (Homo sapiens) (Q9H0H5 whole entry, looked up): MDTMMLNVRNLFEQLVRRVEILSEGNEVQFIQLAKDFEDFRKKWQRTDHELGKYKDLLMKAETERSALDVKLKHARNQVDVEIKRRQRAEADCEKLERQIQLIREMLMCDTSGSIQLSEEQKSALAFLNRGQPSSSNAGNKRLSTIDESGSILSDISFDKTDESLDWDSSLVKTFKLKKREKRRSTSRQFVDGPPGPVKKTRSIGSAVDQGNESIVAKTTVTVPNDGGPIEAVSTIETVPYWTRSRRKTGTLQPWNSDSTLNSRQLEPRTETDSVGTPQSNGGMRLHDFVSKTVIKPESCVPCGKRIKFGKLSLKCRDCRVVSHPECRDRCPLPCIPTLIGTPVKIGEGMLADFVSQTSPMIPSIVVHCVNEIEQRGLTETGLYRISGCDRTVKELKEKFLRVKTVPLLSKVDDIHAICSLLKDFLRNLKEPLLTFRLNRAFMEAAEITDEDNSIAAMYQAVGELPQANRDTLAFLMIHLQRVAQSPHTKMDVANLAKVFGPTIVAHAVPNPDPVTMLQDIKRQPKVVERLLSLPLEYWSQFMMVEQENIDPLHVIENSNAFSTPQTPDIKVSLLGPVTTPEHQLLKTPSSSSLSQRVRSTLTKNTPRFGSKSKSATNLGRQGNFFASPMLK

inhibition, inactive:
CC1(C)CC(=O)C=C(NCCN2CCN(C(=S)Nc3ccccc3)CC2)C1 7.52%
Cc1ccc(NS(=O)(=O)c2ccc3c(c2)NC(=O)C(C)C(=O)N3)c(Br)c1 (stereo unspecified) -1.09%
Cc1onc(-c2ccccc2)c1C(=O)c1c[nH]c(C(=O)NCc2ccccn2)c1 3.33%
c1ccc(NN(Cc2ccccn2)c2ccccc2)cc1 -6.65%
O=C(CCC(=O)c1cccs1)Nc1ncccc1O 11.4%
CCOC(CCNC(=O)c1cn(CC(C)C)c(=O)c2c1c1ccccc1n2C)OCC 17.2%
CC(=O)Nc1cccc(Oc2cc(C#N)c(C#N)cc2N2CCCCCC2)c1 5.07%
O=C(CN1CCN(c2ccccc2)CC1)Nc1ccc2c(c1)OCCO2 0.3%
CC1CCCCN1CC(=O)Nc1ccc2c(c1)OCO2 (stereo unspecified) 31%
O=C(CNCc1ccccc1Cl)Nc1ccc2c(c1)OCCO2 29.9%
O=C(CNC1CCCCC1)Nc1ccc(Cl)cc1 1.58%
O=C(CN1CCN(c2ccc(F)cc2)CC1)Nc1ccc2c(c1)OCCO2 9.33%
CC1CCCCN1CC(=O)Nc1ccc(Oc2ccccc2)cc1 (stereo unspecified) 9.36%
O=C(CNC1CCCC1)Nc1ccc(S(=O)(=O)N2CCCCC2)cc1 3.94%
O=C(CSCc1ccc(Cl)cc1)Nc1ccc2c(c1)OCCO2 5.15%
CCC(=O)Nc1ccc(NC(=O)CSc2nnnn2CC)cc1C 6.52%
CCOC(=O)COc1ccc(S(=O)(=O)N2CCN(c3ccccc3)CC2)cc1 8.59%
O=C(CSc1nnc(-c2ccccc2)c(-c2ccccc2)n1)Nc1ccc(Br)cn1 4.25%
Cn1c(=O)[nH]c(=O)c2c1nc(Br)n2C/C=N/Nc1ccccc1 3.62%
COc1ccc(N(CC(=O)Nc2ccc3c(c2)OCCO3)S(=O)(=O)c2cccnc2)cc1 -11.8%
CC(=O)c1ccc(S(=O)(=O)NCCC(=O)NCCc2c[nH]c3ccccc23)cc1 3.35%
CCCCOC(=O)C1=C(C)Nc2ncnn2C1c1ccc(OC)c(OC)c1OC (stereo unspecified) 0.42%
COc1ccc(N2CCN(Cc3cc4c(cc3Br)OCCO4)CC2)cc1 4.68%
O=C(CN1CCCCCC1)Nc1ccc(Br)cc1 5.51%
COc1ccccc1N1CCN(Cc2cc3c(cc2Br)OCCO3)CC1 2.26%
O=C(CN1CCCCC1)Nc1ccccc1 -4.92%
O=C(CNC1CCCCCC1)Nc1ccccc1N1CCCCC1 8.73%
O=C(CNCC1CCCO1)Nc1ccccc1N1CCOCC1 (stereo unspecified) 22%
Cc1ccc(NC(=O)c2cnccn2)cc1S(=O)(=O)N1CCCCCC1 6.35%
COc1ccc(-c2nc(NC3=NCCCCC3)sc2C)cc1 6.19%
CCCNC(=O)c1onc(CSc2ccc(Cl)cc2)c1C(=O)NCC1CC1 7.59%
COC(=O)c1ccc(NC(=O)c2cn(-c3ccccc3)nc2-c2ccncc2)cc1 -0.99%
CN(C)c1ccc2c3c(ccc(N(C)C)c13)COC2 -1.08%
CC(C)(C)N=Cc1cc(-c2ccccc2)sc1O 7.65%
CN=Cc1nc(-c2ccccc2)oc1O 10.2%
CCCn1c(N2CCN(C(=O)N3CCCCC3)CC2)nc2ccccc21 -9.24%
C#CCOCCOCCOCCNc1nc(N2CCN(C(=O)[C@H](CCC(=O)O)n3cc(CN)nn3)CC2)nc(N2CCN(C(=O)[C@H](CCCCN)n3cc([C@@H](N)CC(N)=O)nn3)CC2)n1 8.54%
C#CCOCCOCCOCCNc1nc(N2CCN(C(=O)CCCCCCCCCCNC(=O)[C@@H](CCSC)n3cc(CCO)nn3)CC2)nc(N2CCN(C(=O)CCCCCCCCCCNC(=O)[C@H](CCSC)n3cc(CCO)nn3)CC2)n1 -2.72%
C#CCOCCOCCOCCNc1nc(N2CCN(C(=O)[C@H](CCCCN)n3cc(CN)nn3)CC2)nc(N2CCN(C(=O)[C@H](CCC(=O)O)n3cc(CN)nn3)CC2)n1 10.3%
C#CCOCCOCCOCCNc1nc(N2CCN(C(=O)C([C@@H](C)O)n3cc([C@@H](N)CCCCN)nn3)CC2)nc(N2CCN(C(=O)[C@H](CCCCN)n3cc([C@@H](N)CC(N)=O)nn3)CC2)n1 (stereo partly specified) 30.2%
C#CCOCCOCCOCCNc1nc(N2CCN(C(=O)CCCCCCCCCCNC(=O)[C@@H](CCSC)n3cc(CCO)nn3)CC2)nc(N2CCN(C(=O)CCCCCCCCCCNC(=O)[C@H](CCC(=O)O)n3cc(CCCCCN)nn3)CC2)n1 8.01%
C#CCOCCOCCOCCNc1nc(N2CCN(C(=O)[C@H](CCC(=O)O)n3cc([C@@H](N)CCCCN)nn3)CC2)nc(N2CCN(C(=O)[C@H](CCC(=O)O)n3cc([C@@H](N)CCCCN)nn3)CC2)n1 3.63%
C#CCOCCOCCOCCNc1nc(N2CCOCC2)nc(N2CCN(C(=O)[C@H](CCCCN)n3cc(CN)nn3)CC2)n1 20.9%
C#CCOCCOCCOCCNc1nc(N2CCN(C(=O)C([C@@H](C)O)n3cc([C@@H](N)CCCCN)nn3)CC2)nc(N2CCN(C(=O)C([C@@H](C)O)n3cc([C@@H](N)CCCCN)nn3)CC2)n1 (stereo partly specified) 27.4%
COc1ccc(S(=O)(=O)N2CCN(c3ncccn3)CC2)cc1 -2.15%
COc1ccc(NC(=O)c2ccc(N3CCCC3=O)cc2)cc1Cl -8.17%
Cc1ccc(SCC(=O)Nc2ccc(N3CCOCC3)cc2)cc1 9.38%
Cc1ccc(Cn2ccc(NC(=O)c3noc4c3CCCC4)n2)cc1 -0.93%
Cc1cc(C(F)(F)F)nn1Cc1n[nH]c(=S)n1Cc1ccccc1 8.02%
CCC(O)CNC(=O)NC(=C(Cl)Cl)c1ccc(C)c(F)c1 (stereo unspecified) -0.09%
O=C(N/N=C\c1cccc(Cl)c1)c1n[nH]c2c1CCCC2 2.96%
CCOC(=O)CNC(=O)C(=O)c1c(O)[nH]c2ccccc12 15.3%
Cc1ccc2c(COC(=O)C34CC5CC(CC(C5)C3)C4)cc(=O)oc2c1 0.94%
Cc1ccc(NCC(=O)c2ccccc2)cc1Cl 3.37%
Cc1ccc(S(=O)(=O)NC(=O)Nc2ccc(F)c(F)c2)cc1 8.4%
COc1cc(NC(=O)NS(=O)(=O)c2ccc(C)cc2)cc(OC)c1 4.34%
COc1ccc(N2CCN(CC(=O)c3c[nH]c4ccccc34)CC2)cc1 -4.34%
CNC(=O)CSc1nc2sccc2c(=O)n1-c1ccccc1 4.24%
COc1ccc(NC(=O)CSc2nc(N)c(C(=O)Nc3ccc(N(C)C)cc3)s2)cc1 16.4%
CCN(CC)C(=O)CSc1nc(N)c(C(=O)Nc2ccc(OC)cc2)s1 14%
Cc1nnc(SCC(=O)Nc2nccs2)s1 1.9%
CN(C)c1ccc(NC(=O)c2sc(SCC(=O)Nc3ccc(Br)cc3)nc2N)cc1 10.8%
Cc1cc(C)cc(OCC(=O)OCC(=O)NC2CC2)c1 -3.46%
CC(C)C(O)(C#CCN1CCCCC1)c1ccccc1 (stereo unspecified) -1.57%
Cc1ccc(NC(=O)CSCC(=O)Nc2nnc(C3CC3)s2)cc1 7.27%
CCOC(=O)c1c(C)n(-c2ccc(C)cc2)c2ccc(OCC(O)CNCCCO)cc12 (stereo unspecified) 14.9%
CCOC(=O)c1c(C)n(-c2ccc(C)cc2)c2ccc(OCC(O)CN3CCN(C)CC3)cc12 (stereo unspecified) 5.99%
O=C(COC(=O)c1cc(=O)[nH]c(=O)[nH]1)NCc1ccccc1 3.71%
O=C(Nc1nnc(-c2ccncc2)s1)C1CCCO1 (stereo unspecified) 2.37%
CC(C)CN(C(=O)COC(=O)c1cc(=O)[nH]c2ccccc12)c1c(N)n(Cc2ccccc2)c(=O)[nH]c1=O 4.11%
OC(CNCCc1ccccc1)COc1ccc(OCC(O)CNCCc2ccccc2)cc1 (stereo unspecified) 8.04%
CCOc1ccc(OCC(O)CNC2CCN(Cc3ccccc3)CC2)cc1 (stereo unspecified) 7.46%
COc1ccc(CNCC(O)COc2ccc(C(C)(C)c3ccccc3)cc2)cc1 (stereo unspecified) 26.6%
CC(C)(c1ccccc1)c1ccc(OCC(O)CN2CCCC2)cc1 (stereo unspecified) 9.77%
CCCCCC(=O)C(=O)c1ccc(O)cc1O -2.38%
O=C(NNC(=O)c1cccnc1)NC1CCCCC1 7.92%
CSc1cccc(NS(=O)(=O)c2cc(Br)cnc2N)c1 -1.74%
O=C(Nc1ccc(N2CCCCC2)cc1)c1ccc(F)cc1 4.29%
O=C(Nc1ccc(N2CCCCCC2)cc1)c1ccccc1Cl 20.3%
CC(=O)N1CCN(c2ccc(NC(=O)c3ccccc3C)cc2)CC1 9.24%
O=C(Nc1ccc(N2CCCCC2)cc1)c1ccccc1 36.6%
CC(c1ccncn1)N(C)C(=O)c1ccc2oc(Cc3ccccc3)nc2c1 (stereo unspecified) 6.98%
CC1CCCCC1NC(=O)CN(C)S(=O)(=O)c1cccc2nsnc12 (stereo unspecified) 9.08%
COc1ccc(/C=N/NC(=S)NCC2CCCO2)cc1 (stereo unspecified) 5.53%
COc1ccc(/C=N/NC(=O)C(=O)N2CCCC2)cc1OC 7.5%
COc1cc(/C=N/NC(=S)NCC2CCCO2)cc(OC)c1OC (stereo unspecified) 7.93%
COc1ccc(/C=N/NC(=O)C(=O)N2CCCCCC2)cc1O 11.9%
S=C(NCc1ccco1)N/N=C/c1ccncc1 2.98%
S=C(NCc1ccco1)N/N=C/c1ccc(Cl)cc1 17.1%
CCOc1ccc(/C=N/NC(=O)CN2CCCCC2)cc1OCC 10.1%
CCCOc1ccc(/C=N/NC(=O)CN2CCCCC2)cc1OCC 0.56%

From PubChem BioAssay AID624330 (Southern Research Specialized Biocontainment Screening …, 2012)
